# According to PubChem BioAssay AID1159580 (chemical genetic matrix, 2015):
# The whole screen tested about 5,500 compounds, of which about 2,000 (36%) were called active. Roughly 18% stayed inconclusive and do not appear here. This is one part of the list. Unmarked numbers belong to inactive results. No stated cut-off is given here; in the data, active means normalized growth mostly below about 0.91 (no sharp cut-off); inconclusive means no clear call, values can overlap the other calls; inactive means mostly above about 0.92.
# Experiment: chemical genetic growth profiling, strain panel (AID 1159580);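 further: tested at 20 µM; growth read once vehicle control cultures reached saturation at 30 °C; 1 = growth at the plate median or of vehicle wells; lower values mean less growth of the strain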
# Settings: S. cerevisiae deletion strains, growth OD
# [1] = locus YAR019C, strain CDC15, active compounds read low
# [2] = locus YBL105C, strain PKC1, active compounds read low
# [3] = locus YBR135W, strain CKS1, active compounds read low
# [4] = locus YBR136W, strain MEC1, active compounds read low
# [5] = locus YBR160W, strain CDC28, active compounds read low
# [6] = locus YDL017W, strain CDC7, active compounds read low
# [7] = locus YDL028C, strain MPS1, active compounds read low
# [8] = locus YDL101C, strain DUN1, active compounds read low
# [9] = locus YDL108W, strain KIN28, active compounds read low
# [10] = locus YDL132W, strain cdc53, active compounds read low
# [11] = locus YDL214C, strain PRR2, active compounds read low
# [12] = locus YDR052C, strain DBF4, active compounds read low
# [13] = locus YDR054C, strain cdc34, active compounds read low
# [14] = locus YDR226W, strain ADK1, active compounds read low
# [15] = locus YDR477W, strain SNF1, active compounds read low
# [16] = locus YER123W, strain YCK3, active compounds read low
# [17] = locus YER133W, strain GLC7, active compounds read low
# [18] = locus YFL009W, strain cdc4, active compounds read low
# [19] = locus YFL029C, strain CAK1, active compounds read low
# [20] = locus YFR003C, strain YPI1, active compounds read low
# [21] = locus YFR019W, strain FAB1, active compounds read low
# [22] = locus YFR028C, strain CDC14, active compounds read low
# [23] = locus YGR040W, strain KSS1, active compounds read low
# [24] = locus YGR052W, strain FMP48, active compounds read low
# [25] = locus YGR092W, strain DBF2, active compounds read low
# [26] = locus YHR030C, strain SLT2, active compounds read low
# [27] = locus YHR079C, strain IRE1, active compounds read low
# [28] = locus YHR082C, strain KSP1, active compounds read low
# [29] = locus YHR205W, strain SCH9, active compounds read low
# [30] = locus YIL147C, strain SLN1, active compounds read low
# [31] = locus YJL095W, strain BCK1, active compounds read low
# [32] = locus YJL128C, strain PBS2, active compounds read low
# [33] = locus YJL157C, strain FAR1, active compounds read low
# [34] = locus YJR016C, strain ILV3, active compounds read low
# [35] = locus YJR066W, strain TOR1 (second series), active compounds read low
# [36] = locus YJR066W, strain TOR1, active compounds read low
# [37] = locus YKL048C, strain ELM1, active compounds read low
# [38] = locus YKL067W, strain YNK1, active compounds read low
# [39] = locus YKL101W, strain HSL1, active compounds read low
# [40] = locus YKL193C, strain SDS22, active compounds read low
# [41] = locus YKL203C, strain TOR2, active compounds read low
# [42] = locus YLR113W, strain HOG1, active compounds read low
# [43] = locus YLR133W, strain CKI1, active compounds read low
# [44] = locus YLR403W, strain SFP1, active compounds read low
# [45] = locus YML070W, strain DAK1, active compounds read low
# [46] = locus YMR001C, strain CDC5, active compounds read low
# [47] = locus YMR205C, strain PFK2 (second series), active compounds read low
# [48] = locus YMR277W, strain FCP1, active compounds read low
# [49] = locus YNL006W, strain LST8, active compounds read low
# [50] = locus YNL020C, strain ARK1, active compounds read low
# [51] = locus YNL161W, strain CBK1, active compounds read low
# [52] = locus YNL183C, strain NPR1, active compounds read low
# [53] = locus YNL207W, strain RIO2, active compounds read low
# [54] = locus YNL222W, strain SSU72, active compounds read low
# [55] = locus YNL307C, strain MCK1 (second series), active compounds read low
# [56] = locus YOL078W, strain AVO1, active compounds read low
# [57] = locus YOL136C, strain PFK27, active compounds read low
# [58] = locus YOR061W, strain CKA2, active compounds read low
# [59] = locus YOR119C, strain RIO1, active compounds read low
# [60] = locus YOR231W, strain MKK1, active compounds read low
# [61] = locus YOR329C, strain SCD5, active compounds read low
# [62] = locus YPL031C, strain PHO85, active compounds read low
# [63] = locus YPL153C, strain RAD53, active compounds read low
# [64] = locus YPL204W, strain HRR25, active compounds read low
# [65] = locus YPL209C, strain IPL1, active compounds read low
# [66] = locus YPL256C, strain CLN2, active compounds read low
# [67] = locus YPR025C, strain CCL1, active compounds read low
# [68] = locus YPR106W, strain ISR1, active compounds read low
# [69] = locus YPR111W, strain DBF20, active compounds read low
# [70] = strain NNK1, active compounds read low
# [71] = strain TSCII, active compounds read low
compound,measurement,setting,value
O=C(Nc1ccc(C(F)(F)F)cc1)N1CCN(c2ccnc3cc(Cl)ccc23)CC1,normalized growth,[1],0.984
same,normalized growth,[2],0.977
same,normalized growth,[3],0.987
same,normalized growth,[4],0.973
same,normalized growth,[5],0.973
same,normalized growth,[6],0.994
same,normalized growth,[7],0.981
same,normalized growth,[8],0.982
same,normalized growth,[9],0.983
same,normalized growth,[10],0.995
same,normalized growth,[11],1.01
same,normalized growth,[12],0.983
same,normalized growth,[13],0.975
same,normalized growth,[14],0.983
same,normalized growth,[15],0.997
same,normalized growth,[16],1.02
same,normalized growth,[17],1.01
same,normalized growth,[18],0.985
same,normalized growth,[19],0.965
same,normalized growth,[20],0.988
same,normalized growth,[21],0.999
same,normalized growth,[22],0.984
same,normalized growth,[23],1
same,normalized growth,[24],1.08
same,normalized growth,[25],0.975
same,normalized growth,[26],1.08
same,normalized growth,[27],1.04
same,normalized growth,[28],1.1
same,normalized growth,[29],0.995
same,normalized growth,[30],0.981
same,normalized growth,[31],1.1
same,normalized growth,[32],0.993
same,normalized growth,[33],1
same,normalized growth,[34],0.993
same,normalized growth,[35],1.02
same,normalized growth,[36],1.11
same,normalized growth,[37],0.996
same,normalized growth,[38],0.992
same,normalized growth,[39],1.01
same,normalized growth,[40],0.988
same,normalized growth,[41],1.06
same,normalized growth,[42],1.01
same,normalized growth,[43],0.994
same,normalized growth,[44],1.02
same,normalized growth,[45],1.01
same,normalized growth,[46],0.98
same,normalized growth,[47],1.01
same,normalized growth,[48],0.99
same,normalized growth,[49],0.991
same,normalized growth,[50],1
same,normalized growth,[51],0.978
same,normalized growth,[52],1.04
same,normalized growth,[53],0.99
same,normalized growth,[54],0.982
same,normalized growth,[55],0.979
same,normalized growth,[56],0.991
same,normalized growth,[57],1.01
same,normalized growth,[58],1.01
same,normalized growth,[59],1.06
same,normalized growth,[60],1.02
same,normalized growth,[61],0.991
same,normalized growth,[62],1.01
same,normalized growth,[63],1.01
same,normalized growth,[64],0.997
same,normalized growth,[65],0.984
same,normalized growth,[66],1
same,normalized growth,[67],0.983
same,normalized growth,[68],0.986
same,normalized growth,[69],0.979
same,normalized growth,[70],0.979
same,normalized growth,[71],0.977
O=C(c1ccc2ccccc2c1)N1CCN(c2ccnc3cc(Cl)ccc23)CC1,normalized growth,[1],1
same,normalized growth,[2],1
same,normalized growth,[3],0.997
same,normalized growth,[4],0.997
same,normalized growth,[5],0.995
same,normalized growth,[6],0.998
same,normalized growth,[7],0.991
same,normalized growth,[8],0.994
same,normalized growth,[9],0.99
same,normalized growth,[10],0.987
same,normalized growth,[11],0.957
same,normalized growth,[12],0.988
same,normalized growth,[13],0.981
same,normalized growth,[14],1
same,normalized growth,[15],0.958
same,normalized growth,[16],0.947
same,normalized growth,[17],0.965
same,normalized growth,[18],0.993
same,normalized growth,[19],1
same,normalized growth,[20],1
same,normalized growth,[21],0.941
same,normalized growth,[22],0.997
same,normalized growth,[23],0.959
same,normalized growth,[24],1.08
same,normalized growth,[25],0.977
same,normalized growth,[26],0.821 (active)
same,normalized growth,[27],0.968
same,normalized growth,[28],1.01
same,normalized growth,[29],0.904
same,normalized growth,[30],0.996
same,normalized growth,[31],0.94
same,normalized growth,[32],0.98
same,normalized growth,[33],0.974
same,normalized growth,[34],0.998
same,normalized growth,[35],0.947
same,normalized growth,[36],0.96
same,normalized growth,[37],0.974
same,normalized growth,[38],0.962
same,normalized growth,[39],0.958
same,normalized growth,[40],0.992
same,normalized growth,[41],0.991
same,normalized growth,[42],0.955
same,normalized growth,[43],0.95
same,normalized growth,[44],0.951
same,normalized growth,[45],0.959
same,normalized growth,[46],0.992
same,normalized growth,[47],0.973
same,normalized growth,[48],0.995
same,normalized growth,[49],0.995
same,normalized growth,[50],0.945
same,normalized growth,[51],0.997
same,normalized growth,[52],0.953
same,normalized growth,[53],0.994
same,normalized growth,[54],0.995
same,normalized growth,[55],0.921
same,normalized growth,[56],0.997
same,normalized growth,[57],0.952
same,normalized growth,[58],0.973
same,normalized growth,[59],1.03
same,normalized growth,[60],0.955
same,normalized growth,[61],0.995
same,normalized growth,[62],0.953
same,normalized growth,[63],0.962
same,normalized growth,[64],0.939
same,normalized growth,[65],0.998
same,normalized growth,[66],0.929
same,normalized growth,[67],0.988
same,normalized growth,[68],0.999
same,normalized growth,[69],0.984
same,normalized growth,[70],0.987
same,normalized growth,[71],0.998
CC1CCN(C(=O)CC#N)CC1,normalized growth,"locus YAL013W, strain DEP1, active compounds read low",1
same,normalized growth,"locus YBR229C, strain ROT2, active compounds read low",1
same,normalized growth,[8],1.02
same,normalized growth,"locus YDL134C, strain PPH21, active compounds read low",0.986
same,normalized growth,"locus YDR150W, strain NUM1, active compounds read low",1.02
same,normalized growth,"locus YEL061C, strain CIN8, active compounds read low",1.03
same,normalized growth,"locus YGR078C, strain PAC10, active compounds read low",1
same,normalized growth,[26],1.06
same,normalized growth,"locus YHR087W, strain rtc3, active compounds read low",1.02
same,normalized growth,"locus YJL187C, strain SWE1, active compounds read low",0.981
same,normalized growth,"locus YJR043C, strain POL32, active compounds read low",0.999
same,normalized growth,"locus YJR075W, strain HOC1, active compounds read low",1.01
same,normalized growth,"locus YLR039C, strain RIC1, active compounds read low",1.08
same,normalized growth,"locus YLR058C, strain SHM2 (second series), active compounds read low",0.995
same,normalized growth,"locus YLR085C, strain ARP6, active compounds read low",1.01
same,normalized growth,"locus YLR262C, strain YPT6, active compounds read low",1.1
same,normalized growth,"locus YML094W, strain GIM5, active compounds read low",0.991
same,normalized growth,"locus YMR219W, strain ESC1, active compounds read low",1
same,normalized growth,"locus YMR263W, strain SAP30, active compounds read low",0.985
same,normalized growth,"locus YNL153C, strain GIM3, active compounds read low",1.01
same,normalized growth,"locus YNL298W, strain CLA4 (second series), active compounds read low",0.957
same,normalized growth,"locus YNL322C, strain KRE1, active compounds read low",0.992
same,normalized growth,"locus YNR030W, strain Alg12, active compounds read low",0.981
same,normalized growth,"locus YOL006C, strain TOP1, active compounds read low",1.01
same,normalized growth,"locus YPL055C, strain LGE1, active compounds read low",0.979
same,normalized growth,"locus YPL241C, strain CIN2, active compounds read low",0.996
same,normalized growth,"locus YPR135W, strain CTF4, active compounds read low",1.02
